Data taken from the supplement of paper PMC10849652.
Of roughly 8,800 targets only a part is listed; those with a hit were picked by preference. About 0.5% of all pairs of compound and target were hits. Unmarked numbers belong to inactive results.

What was measured:
Assay in all cases: log2 fold change, soluble protein after heating vs DMSO (PISA); higher = thermal stabilisation; K562 lysate, 10 uM; active = over 0.2 and 3.5 SD of the protein, either way, in both replicates (recomputed)
[1] = compound: NCC(=O)Nc1ccc(-n2nc(C(F)(F)F)cc2-c2ccc3c(ccc4ccccc43)c2)cc1
Method in brief: (§1)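 Soluble protein was defined as the supernatant remaining after 21,000xg for 90 min, following pooling of heated aliquots and adjustment to 0.5% NP-40 at 4°C. Before that, crude K562 extract at 1 mg/mL protein in PBS pH 7.4 with 1 mM MgCl2 was treated with 10 μM compound for 30 min and heated for 3 min across 48°C-58°C. Quantification used TMTpro 16plex LC-MS/MS with channel sums equalised, and values are log-two fold changes in thermal stability relative to solvent controls from duplicates.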

vorinostat = compound: O=C(CCCCCCC(=O)Nc1ccccc1)NO [vorinostat]
Method in brief: as §1

silmitasertib = compound: O=C(O)c1ccc2c(c1)nc(Nc1cccc(Cl)c1)c1ccncc12 [silmitasertib]
Method in brief: as §1

[2] = compound: O=C1NC(=O)C(c2cnc3ccccn23)=C1c1cn2c3c(cc(F)cc13)CN(C(=O)N1CCCCC1)CC2
Method in brief: as §1

entospletinib = compound: c1cn2cc(-c3ccc4cn[nH]c4c3)nc(Nc3ccc(N4CCOCC4)cc3)c2n1 [entospletinib]
Method in brief: as §1

UPF3B (UniProt Q9BZI7)
UniProt Q9BZI7, sequence (Q9BZI7 whole entry, looked up): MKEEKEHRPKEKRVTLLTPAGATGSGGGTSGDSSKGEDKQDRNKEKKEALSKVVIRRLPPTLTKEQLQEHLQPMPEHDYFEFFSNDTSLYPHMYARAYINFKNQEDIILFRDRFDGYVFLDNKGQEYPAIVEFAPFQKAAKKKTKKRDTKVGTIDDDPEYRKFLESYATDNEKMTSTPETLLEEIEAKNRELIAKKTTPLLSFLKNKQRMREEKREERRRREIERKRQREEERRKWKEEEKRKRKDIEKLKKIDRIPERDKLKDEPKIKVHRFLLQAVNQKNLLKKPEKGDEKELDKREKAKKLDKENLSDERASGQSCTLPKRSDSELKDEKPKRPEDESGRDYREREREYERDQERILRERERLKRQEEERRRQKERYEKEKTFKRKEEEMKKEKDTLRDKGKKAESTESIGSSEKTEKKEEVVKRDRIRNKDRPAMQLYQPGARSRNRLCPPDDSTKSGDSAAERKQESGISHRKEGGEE
log2 fold change [1]: 0.022
log2 fold change (vorinostat): 0.075
log2 fold change (silmitasertib): -0.02
log2 fold change [2]: -0.043
log2 fold change (entospletinib): -0.049

ZC3H13 (UniProt Q5T200)
log2 fold change [1]: 0.174
log2 fold change (vorinostat): -0.052
log2 fold change (silmitasertib): -0.008
log2 fold change [2]: -0.104
log2 fold change (entospletinib): 0.001

ZSWIM8 isoform 4 (UniProt A7E2V4)
log2 fold change [1]: 0.079
log2 fold change (vorinostat): -0.07
log2 fold change (silmitasertib): 0.081
log2 fold change [2]: 0.071
log2 fold change (entospletinib): -0.018

XPNPEP1 isoform 3 (UniProt Q9NQW7)
log2 fold change [1]: 0.006
log2 fold change (vorinostat): -0.068
log2 fold change (silmitasertib): -0.001
log2 fold change [2]: -0.019
log2 fold change (entospletinib): 0.002

ZMYM4 (UniProt Q5VZL5)
log2 fold change [1]: 0.05
log2 fold change (vorinostat): -0.383 (active)
log2 fold change (silmitasertib): -0.016
log2 fold change [2]: 0.009
log2 fold change (entospletinib): -0.013

YEATS4 (UniProt O95619)
log2 fold change [1]: 0.042
log2 fold change (vorinostat): 0.057
log2 fold change (silmitasertib): -0.029
log2 fold change [2]: -0.046
log2 fold change (entospletinib): -0.037

ZC3HC1 (UniProt Q86WB0)
log2 fold change [1]: 0.021
log2 fold change (vorinostat): -0.368 (active)
log2 fold change (silmitasertib): -0.034
log2 fold change [2]: -0.03
log2 fold change (entospletinib): 0.01

VPS37B (UniProt Q9H9H4)
log2 fold change [1]: 0.029
log2 fold change (vorinostat): -0.349 (active)
log2 fold change (silmitasertib): 0.045
log2 fold change [2]: -0.035
log2 fold change (entospletinib): -0.058

VASP (UniProt P50552)
log2 fold change [1]: 0.035
log2 fold change (vorinostat): 0.015
log2 fold change (silmitasertib): 0.015
log2 fold change [2]: 0.01
log2 fold change (entospletinib): -0.013

USP9X (UniProt Q93008)
log2 fold change [1]: 0.011
log2 fold change (vorinostat): -0.466 (active)
log2 fold change (silmitasertib): 0.028
log2 fold change [2]: -0.012
log2 fold change (entospletinib): 0

ZNF644 (UniProt Q9H582)
log2 fold change [1]: -0.007
log2 fold change (vorinostat): 0.222
log2 fold change (silmitasertib): -0.092
log2 fold change [2]: 0.016
log2 fold change (entospletinib): -0.022

VPS54 (UniProt Q9P1Q0)
log2 fold change [1]: 0.112
log2 fold change (vorinostat): -0.055
log2 fold change (silmitasertib): -0.001
log2 fold change [2]: 0.002
log2 fold change (entospletinib): 0.007

VPS28 (UniProt Q9UK41)
log2 fold change [1]: 0.03
log2 fold change (vorinostat): -0.37 (active)
log2 fold change (silmitasertib): -0.002
log2 fold change [2]: -0.043
log2 fold change (entospletinib): 0.033

YES1 (UniProt P07947)
log2 fold change [1]: 0.09
log2 fold change (vorinostat): -0.067
log2 fold change (silmitasertib): -0.187
log2 fold change [2]: -0.054
log2 fold change (entospletinib): 0.038

YLPM1 (UniProt P49750)
log2 fold change [1]: 0.013
log2 fold change (vorinostat): -0.126
log2 fold change (silmitasertib): -0.011
log2 fold change [2]: 0.017
log2 fold change (entospletinib): -0.004

UTP3 (UniProt Q9NQZ2)
log2 fold change [1]: 0.307 (active)
log2 fold change (vorinostat): 0.143
log2 fold change (silmitasertib): 0.022
log2 fold change [2]: -0.039
log2 fold change (entospletinib): 0.02

WRN (UniProt Q14191)
log2 fold change [1]: 0.003
log2 fold change (vorinostat): -0.282 (active)
log2 fold change (silmitasertib): 0.035
log2 fold change [2]: -0.013
log2 fold change (entospletinib): -0.005

VPS4A (UniProt Q9UN37)
log2 fold change [1]: -0.026
log2 fold change (vorinostat): -0.356 (active)
log2 fold change (silmitasertib): 0.059
log2 fold change [2]: -0.013
log2 fold change (entospletinib): 0.038

WDR45 isoform 2 (UniProt Q9Y484)
log2 fold change [1]: 0.018
log2 fold change (vorinostat): 0.025
log2 fold change (silmitasertib): 0.016
log2 fold change [2]: 0
log2 fold change (entospletinib): 0.009

USP48 isoform 8 (UniProt Q86UV5)
log2 fold change [1]: 0.014
log2 fold change (vorinostat): -0.474 (active)
log2 fold change (silmitasertib): 0.009
log2 fold change [2]: -0.022
log2 fold change (entospletinib): 0.021

YTHDF3 (UniProt Q7Z739)
log2 fold change [1]: 0.064
log2 fold change (vorinostat): 0.03
log2 fold change (silmitasertib): -0.084
log2 fold change [2]: -0.169
log2 fold change (entospletinib): 0.006

ZMYND8 isoform 19 (UniProt Q9ULU4)
log2 fold change [1]: 0.059
log2 fold change (vorinostat): -0.224 (active)
log2 fold change (silmitasertib): 0.029
log2 fold change [2]: 0.006
log2 fold change (entospletinib): -0.02

VRK2 (UniProt Q86Y07)
log2 fold change [1]: -0.158
log2 fold change (vorinostat): -0.166
log2 fold change (silmitasertib): -0.022
log2 fold change [2]: 0.039
log2 fold change (entospletinib): -0.064

WDHD1 (UniProt O75717)
UniProt O75717, sequence (O75717 whole entry, looked up): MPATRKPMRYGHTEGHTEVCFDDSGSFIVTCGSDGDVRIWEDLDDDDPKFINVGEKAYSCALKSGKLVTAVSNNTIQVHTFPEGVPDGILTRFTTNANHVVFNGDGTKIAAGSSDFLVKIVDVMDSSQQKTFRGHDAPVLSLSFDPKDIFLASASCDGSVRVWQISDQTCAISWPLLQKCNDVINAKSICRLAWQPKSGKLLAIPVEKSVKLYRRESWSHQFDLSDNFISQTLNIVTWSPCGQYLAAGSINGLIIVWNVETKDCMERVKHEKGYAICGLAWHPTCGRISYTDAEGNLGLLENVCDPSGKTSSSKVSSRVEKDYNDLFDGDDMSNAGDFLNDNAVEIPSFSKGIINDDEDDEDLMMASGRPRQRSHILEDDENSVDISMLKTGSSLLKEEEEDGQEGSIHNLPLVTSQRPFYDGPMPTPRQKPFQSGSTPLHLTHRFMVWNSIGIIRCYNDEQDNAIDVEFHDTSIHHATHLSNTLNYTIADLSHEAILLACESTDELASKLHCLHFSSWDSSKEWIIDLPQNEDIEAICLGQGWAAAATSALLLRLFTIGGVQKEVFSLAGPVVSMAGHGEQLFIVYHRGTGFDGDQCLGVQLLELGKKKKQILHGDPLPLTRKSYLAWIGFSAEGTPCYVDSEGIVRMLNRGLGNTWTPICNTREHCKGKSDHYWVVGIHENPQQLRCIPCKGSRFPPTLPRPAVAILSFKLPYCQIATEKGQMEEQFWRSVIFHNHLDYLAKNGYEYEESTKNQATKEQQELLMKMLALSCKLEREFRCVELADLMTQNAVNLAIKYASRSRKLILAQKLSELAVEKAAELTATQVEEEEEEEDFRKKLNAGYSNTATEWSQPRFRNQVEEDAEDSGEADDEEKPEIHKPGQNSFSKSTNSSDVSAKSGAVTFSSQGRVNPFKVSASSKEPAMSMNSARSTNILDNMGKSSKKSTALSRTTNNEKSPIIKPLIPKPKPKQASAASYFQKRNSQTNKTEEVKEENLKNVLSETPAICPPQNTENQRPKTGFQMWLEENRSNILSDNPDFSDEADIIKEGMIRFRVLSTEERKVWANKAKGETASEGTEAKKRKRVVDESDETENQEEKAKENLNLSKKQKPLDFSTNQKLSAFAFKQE
log2 fold change [1]: -0.011
log2 fold change (vorinostat): -0.259 (active)
log2 fold change (silmitasertib): 0.02
log2 fold change [2]: -0.018
log2 fold change (entospletinib): 0.016

WEE1 (UniProt P30291)
log2 fold change [1]: 0.023
log2 fold change (vorinostat): -0.52 (active)
log2 fold change (silmitasertib): 0.107
log2 fold change [2]: -0.03
log2 fold change (entospletinib): -0.007

VARS (UniProt P26640)
log2 fold change [1]: 0.006
log2 fold change (vorinostat): -0.275 (active)
log2 fold change (silmitasertib): 0.063
log2 fold change [2]: 0.022
log2 fold change (entospletinib): 0.024

WRB (UniProt O00258)
log2 fold change [1]: 0.082
log2 fold change (vorinostat): 0.131
log2 fold change (silmitasertib): -0.055
log2 fold change [2]: -0.012
log2 fold change (entospletinib): 0.146

VPS18 (UniProt Q9P253)
log2 fold change [1]: -0.016
log2 fold change (vorinostat): -0.386 (active)
log2 fold change (silmitasertib): 0.04
log2 fold change [2]: 0.015
log2 fold change (entospletinib): -0.006

ZZEF1 (UniProt O43149)
log2 fold change [1]: 0.02
log2 fold change (vorinostat): -0.263 (active)
log2 fold change (silmitasertib): 0.011
log2 fold change [2]: 0.012
log2 fold change (entospletinib): 0.004

YRDC (UniProt Q86U90)
log2 fold change [1]: 0.024
log2 fold change (vorinostat): -0.424 (active)
log2 fold change (silmitasertib): 0.006
log2 fold change [2]: -0.017
log2 fold change (entospletinib): -0.016

VAMP2 (UniProt P63027)
log2 fold change [1]: 0.071
log2 fold change (vorinostat): 0.016
log2 fold change (silmitasertib): -0.008
log2 fold change [2]: 0.132
log2 fold change (entospletinib): -0.054

UQCRC2 (UniProt P22695)
UniProt P22695, sequence (P22695 whole entry, looked up): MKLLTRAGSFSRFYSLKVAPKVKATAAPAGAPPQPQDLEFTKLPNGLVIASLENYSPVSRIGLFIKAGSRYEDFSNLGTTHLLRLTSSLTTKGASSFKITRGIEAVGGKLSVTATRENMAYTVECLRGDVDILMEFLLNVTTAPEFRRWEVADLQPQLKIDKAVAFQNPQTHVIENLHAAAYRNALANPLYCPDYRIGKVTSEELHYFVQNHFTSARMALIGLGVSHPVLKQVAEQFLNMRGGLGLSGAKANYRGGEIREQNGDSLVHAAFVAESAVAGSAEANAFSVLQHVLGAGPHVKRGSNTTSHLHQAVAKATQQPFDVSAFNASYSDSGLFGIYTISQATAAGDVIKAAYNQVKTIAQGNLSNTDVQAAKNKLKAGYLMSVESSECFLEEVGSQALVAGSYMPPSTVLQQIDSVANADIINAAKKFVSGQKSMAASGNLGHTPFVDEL
log2 fold change [1]: 0.01
log2 fold change (vorinostat): 0.123
log2 fold change (silmitasertib): -0.013
log2 fold change [2]: 0.03
log2 fold change (entospletinib): 0.007

WDCP (UniProt Q9H6R7)
log2 fold change [1]: -0.066
log2 fold change (vorinostat): -0.233 (active)
log2 fold change (silmitasertib): 0.022
log2 fold change [2]: 0.02
log2 fold change (entospletinib): -0.036

ZNF217 (UniProt O75362)
log2 fold change [1]: 0
log2 fold change (vorinostat): -0.301 (active)
log2 fold change (silmitasertib): 0.047
log2 fold change [2]: -0.054
log2 fold change (entospletinib): -0.061

ZFPM1 (UniProt Q8IX07)
UniProt Q8IX07, sequence (Q8IX07 whole entry, looked up): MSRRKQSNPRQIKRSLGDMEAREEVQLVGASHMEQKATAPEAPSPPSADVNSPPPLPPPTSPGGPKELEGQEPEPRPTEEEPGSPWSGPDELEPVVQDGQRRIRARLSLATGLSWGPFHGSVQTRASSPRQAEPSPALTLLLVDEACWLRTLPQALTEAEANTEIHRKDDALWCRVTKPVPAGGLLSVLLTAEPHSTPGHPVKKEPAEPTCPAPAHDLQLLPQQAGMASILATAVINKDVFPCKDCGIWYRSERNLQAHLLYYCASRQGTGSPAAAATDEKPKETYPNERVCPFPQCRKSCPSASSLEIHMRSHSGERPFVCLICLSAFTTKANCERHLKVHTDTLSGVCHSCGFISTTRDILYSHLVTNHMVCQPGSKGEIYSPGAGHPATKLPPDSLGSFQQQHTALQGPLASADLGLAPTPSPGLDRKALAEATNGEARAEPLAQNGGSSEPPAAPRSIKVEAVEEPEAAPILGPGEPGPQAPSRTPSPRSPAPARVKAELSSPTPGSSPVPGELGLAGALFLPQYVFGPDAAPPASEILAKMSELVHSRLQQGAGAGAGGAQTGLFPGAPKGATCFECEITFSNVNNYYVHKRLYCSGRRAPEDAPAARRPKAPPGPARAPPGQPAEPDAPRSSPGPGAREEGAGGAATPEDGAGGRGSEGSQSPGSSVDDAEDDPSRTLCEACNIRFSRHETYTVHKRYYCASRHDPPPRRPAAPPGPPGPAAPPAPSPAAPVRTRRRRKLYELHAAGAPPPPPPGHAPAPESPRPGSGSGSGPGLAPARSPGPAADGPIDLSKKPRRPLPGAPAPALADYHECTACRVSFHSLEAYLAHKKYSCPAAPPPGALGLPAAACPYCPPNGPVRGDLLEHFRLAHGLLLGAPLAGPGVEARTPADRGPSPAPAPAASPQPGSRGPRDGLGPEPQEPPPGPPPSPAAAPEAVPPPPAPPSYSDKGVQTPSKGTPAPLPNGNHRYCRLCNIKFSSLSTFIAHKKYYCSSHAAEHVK
log2 fold change [1]: -0.009
log2 fold change (vorinostat): -0.251 (active)
log2 fold change (silmitasertib): 0
log2 fold change [2]: -0.03
log2 fold change (entospletinib): -0.021

VPS33A (UniProt Q96AX1)
UniProt Q96AX1, sequence (Q96AX1 whole entry, looked up): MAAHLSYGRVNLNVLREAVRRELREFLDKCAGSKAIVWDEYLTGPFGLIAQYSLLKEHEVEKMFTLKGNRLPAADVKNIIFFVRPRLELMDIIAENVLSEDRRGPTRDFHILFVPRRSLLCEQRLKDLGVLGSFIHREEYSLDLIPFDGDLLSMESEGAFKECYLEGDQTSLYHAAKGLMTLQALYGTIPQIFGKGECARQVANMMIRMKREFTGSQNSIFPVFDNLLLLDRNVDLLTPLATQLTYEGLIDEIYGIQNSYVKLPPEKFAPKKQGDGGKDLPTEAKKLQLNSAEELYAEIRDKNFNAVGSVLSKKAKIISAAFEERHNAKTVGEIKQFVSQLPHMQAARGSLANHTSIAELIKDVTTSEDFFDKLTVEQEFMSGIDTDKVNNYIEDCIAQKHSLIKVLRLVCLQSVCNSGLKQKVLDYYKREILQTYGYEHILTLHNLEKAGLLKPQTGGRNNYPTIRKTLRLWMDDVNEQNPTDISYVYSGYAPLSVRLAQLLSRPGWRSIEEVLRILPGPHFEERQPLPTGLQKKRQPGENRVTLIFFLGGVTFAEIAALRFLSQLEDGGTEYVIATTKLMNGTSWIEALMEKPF
log2 fold change [1]: 0.011
log2 fold change (vorinostat): -0.222 (active)
log2 fold change (silmitasertib): 0.025
log2 fold change [2]: 0.007
log2 fold change (entospletinib): -0.018

WDR24 (UniProt Q96S15)
log2 fold change [1]: 0.041
log2 fold change (vorinostat): -0.202
log2 fold change (silmitasertib): 0.134
log2 fold change [2]: 0.032
log2 fold change (entospletinib): 0.022

UTP18 (UniProt Q9Y5J1)
log2 fold change [1]: 0.045
log2 fold change (vorinostat): -0.078
log2 fold change (silmitasertib): -0.014
log2 fold change [2]: 0.029
log2 fold change (entospletinib): -0.136

USP3 (UniProt Q9Y6I4)
log2 fold change [1]: 0.015
log2 fold change (vorinostat): -0.469 (active)
log2 fold change (silmitasertib): -0.026
log2 fold change [2]: 0.015
log2 fold change (entospletinib): -0.013

WIPI2 (UniProt Q9Y4P8)
UniProt Q9Y4P8, sequence (Q9Y4P8 whole entry, looked up): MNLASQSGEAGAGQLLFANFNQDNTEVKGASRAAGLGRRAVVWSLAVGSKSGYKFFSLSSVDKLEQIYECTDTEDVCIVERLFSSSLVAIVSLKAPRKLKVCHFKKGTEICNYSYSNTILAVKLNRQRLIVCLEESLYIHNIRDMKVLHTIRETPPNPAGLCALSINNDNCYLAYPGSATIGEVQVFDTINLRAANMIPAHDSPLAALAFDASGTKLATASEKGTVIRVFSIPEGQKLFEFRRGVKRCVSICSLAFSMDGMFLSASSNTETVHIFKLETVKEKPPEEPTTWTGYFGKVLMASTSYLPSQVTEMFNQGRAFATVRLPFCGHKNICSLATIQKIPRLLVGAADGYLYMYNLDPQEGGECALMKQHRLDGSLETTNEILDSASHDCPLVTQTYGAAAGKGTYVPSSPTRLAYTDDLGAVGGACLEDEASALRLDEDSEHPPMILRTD
log2 fold change [1]: -0.036
log2 fold change (vorinostat): -0.303 (active)
log2 fold change (silmitasertib): 0.033
log2 fold change [2]: -0.005
log2 fold change (entospletinib): -0.008

ZNF609 (UniProt O15014)
log2 fold change [1]: 0.184
log2 fold change (vorinostat): -0.309 (active)
log2 fold change (silmitasertib): 0.041
log2 fold change [2]: -0.013
log2 fold change (entospletinib): -0.026

VPS11 (UniProt Q9H270)
log2 fold change [1]: 0.023
log2 fold change (vorinostat): -0.509 (active)
log2 fold change (silmitasertib): -0.009
log2 fold change [2]: 0.011
log2 fold change (entospletinib): -0.006

ZHX1 (UniProt Q9UKY1)
log2 fold change [1]: 0.043
log2 fold change (vorinostat): -0.249
log2 fold change (silmitasertib): -0.094
log2 fold change [2]: -0.018
log2 fold change (entospletinib): -0.082

WDR36 (UniProt Q8NI36)
UniProt Q8NI36, sequence (Q8NI36 whole entry, looked up): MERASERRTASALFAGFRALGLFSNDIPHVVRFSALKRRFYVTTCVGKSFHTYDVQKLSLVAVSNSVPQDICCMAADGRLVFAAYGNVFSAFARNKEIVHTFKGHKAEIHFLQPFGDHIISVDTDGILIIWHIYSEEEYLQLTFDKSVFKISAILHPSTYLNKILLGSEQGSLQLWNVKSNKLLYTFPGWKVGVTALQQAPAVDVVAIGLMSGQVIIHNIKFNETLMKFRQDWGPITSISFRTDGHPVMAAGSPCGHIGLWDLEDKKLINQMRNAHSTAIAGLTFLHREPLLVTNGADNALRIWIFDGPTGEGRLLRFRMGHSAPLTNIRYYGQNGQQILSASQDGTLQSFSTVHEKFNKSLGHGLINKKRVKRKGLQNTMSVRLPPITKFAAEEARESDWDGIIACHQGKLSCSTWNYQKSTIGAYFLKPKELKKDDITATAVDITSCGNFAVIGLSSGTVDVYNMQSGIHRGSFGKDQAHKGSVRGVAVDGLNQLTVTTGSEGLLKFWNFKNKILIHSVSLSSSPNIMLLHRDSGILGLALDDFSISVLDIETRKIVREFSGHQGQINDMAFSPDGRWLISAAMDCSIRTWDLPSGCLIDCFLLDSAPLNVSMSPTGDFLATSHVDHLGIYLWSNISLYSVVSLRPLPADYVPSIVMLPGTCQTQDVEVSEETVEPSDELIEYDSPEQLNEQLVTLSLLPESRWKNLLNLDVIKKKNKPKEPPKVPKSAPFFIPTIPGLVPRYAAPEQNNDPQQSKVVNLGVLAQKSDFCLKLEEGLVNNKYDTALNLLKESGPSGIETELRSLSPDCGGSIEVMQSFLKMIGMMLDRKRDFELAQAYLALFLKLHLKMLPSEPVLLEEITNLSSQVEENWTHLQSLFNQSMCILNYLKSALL
log2 fold change [1]: -0.051
log2 fold change (vorinostat): -0.345 (active)
log2 fold change (silmitasertib): 0.044
log2 fold change [2]: 0.028
log2 fold change (entospletinib): -0.011

VPS41 (UniProt P49754)
log2 fold change [1]: -0.025
log2 fold change (vorinostat): -0.471 (active)
log2 fold change (silmitasertib): 0.004
log2 fold change [2]: -0.018
log2 fold change (entospletinib): 0.007

VPS13C (UniProt Q709C8)
log2 fold change [1]: 0.005
log2 fold change (vorinostat): 0.062
log2 fold change (silmitasertib): -0.033
log2 fold change [2]: 0.027
log2 fold change (entospletinib): -0.051

USP16 (UniProt Q9Y5T5)
log2 fold change [1]: 0.019
log2 fold change (vorinostat): -0.272 (active)
log2 fold change (silmitasertib): 0.012
log2 fold change [2]: -0.019
log2 fold change (entospletinib): -0.031

USP48 (UniProt Q86UV5)
log2 fold change [1]: -0.054
log2 fold change (vorinostat): -0.528 (active)
log2 fold change (silmitasertib): 0.07
log2 fold change [2]: 0.034
log2 fold change (entospletinib): -0.102

VHL (UniProt P40337)
log2 fold change [1]: 0.015
log2 fold change (vorinostat): -0.289
log2 fold change (silmitasertib): -0.038
log2 fold change [2]: -0.011
log2 fold change (entospletinib): -0.001

ZKSCAN8 (UniProt Q15776)
log2 fold change [1]: 0.015
log2 fold change (vorinostat): 0.229
log2 fold change (silmitasertib): -0.005
log2 fold change [2]: 0.055
log2 fold change (entospletinib): -0.002

ZMAT2 (UniProt Q96NC0)
log2 fold change [1]: 0.033
log2 fold change (vorinostat): 0.188
log2 fold change (silmitasertib): -0.051
log2 fold change [2]: -0.024
log2 fold change (entospletinib): 0.021

USE1 (UniProt Q9NZ43)
log2 fold change [1]: -0.113
log2 fold change (vorinostat): -0.029
log2 fold change (silmitasertib): 0.028
log2 fold change [2]: 0.053
log2 fold change (entospletinib): -0.036

WDR7 (UniProt Q9Y4E6)
log2 fold change [1]: -0.01
log2 fold change (vorinostat): -0.236 (active)
log2 fold change (silmitasertib): 0.032
log2 fold change [2]: 0.01
log2 fold change (entospletinib): -0.017

XPO5 (UniProt Q9HAV4)
log2 fold change [1]: 0
log2 fold change (vorinostat): -0.574 (active)
log2 fold change (silmitasertib): 0.035
log2 fold change [2]: 0.011
log2 fold change (entospletinib): 0.015
